Records with an inconclusive call do not appear. Activity calls are given as the source filed them. How the source made its calls, unless noted: active means hit-call score of the fitted dose curve at least 0.9, where 1 is the maximum; inactive means score below 0.9.
How the values were obtained:
[1] = system: DIO1 (gene 1733); assay: CCTE_GLTED_hDIO1: CCTE's human Deiodinase 1 (DIO1) Inhibition Assay, Great Lakes Toxicology and Ecology Division (GLTED) Lab (AID 2283987; active means hit-call score of the fitted dose curve at least 0.9, where 1 is the maximum;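 further: isolated human DIO1 enzyme in a cell-free setup rather than cells; enzyme activity read as free iodide liberated from substrate via Sandell-Kolthoff colorimetry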)
Outline: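 Cell-free human DIO1 enzyme was incubated with test chemical for 3 h, and iodide released from substrate was measured by Sandell-Kolthoff absorbance. Loss of signal versus DMSO baseline indicated inhibition; plates were run in triplicate.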

[2] = target: Nucleoli Translocation, AR (gene 367) (UniProt P10275); assay: UPITT_HCI_U2OS_AR_TIF2_Nucleoli_Antagonist: University of Pittsburgh U2OS Androgen Receptor-Transcriptional Intermediary Factor 2 (AR-TIF2) Antagonism High Content Imaging Assay for Nucleoli Translocation (AID 2283997; active means hit-call score of the fitted dose curve at least 0.9, where 1 is the maximum)
Outline: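 U2OS cells expressing RFP-tagged human AR and GFP-tagged TIF2 were imaged by high-content fluorescence microscopy for red AR signal in the nucleolar region. Compounds were screened at 20 uM final (0.2% DMSO), with activity fitted relative to DHT as baseline.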

[3] = target: Nucleoli Translocation, AR (gene 367) (UniProt P10275); assay: UPITT_HCI_U2OS_AR_TIF2_Nucleoli_Agonist: University of Pittsburgh U2OS Androgen Receptor-Transcriptional Intermediary Factor 2 (AR-TIF2) Agonism High Content Imaging Assay for Nucleoli Translocation (AID 2283998; active means hit-call score of the fitted dose curve at least 0.9, where 1 is the maximum)
Outline: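 Cells express human AR fused to red fluorescent protein and TIF2 fused to GFP. Red fluorescence in the nucleolar region was quantified by high-content imaging and fitted as gain-of-signal against a DMSO baseline. Compounds were tested at 0.195 to 50 uM final (0.5% DMSO).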

[4] = target: Ratio of Nucleoli Translocation and Cytoplasm, AR (gene 367) (UniProt P10275); assay: UPITT_HCI_U2OS_AR_TIF2_Nucleoli_Cytoplasm_Ratio_Antagonist: University of Pittsburgh U2OS Androgen Receptor-Transcriptional Intermediary Factor 2 (AR-TIF2) Antagonism High Content Imaging Assay for Ratio of Nucleoli Translocation and Cytoplasm (AID 2283999; active means hit-call score of the fitted dose curve at least 0.9, where 1 is the maximum;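 further: antagonists lower the DHT-driven ratio of nucleolar to cytoplasmic red signal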)
Outline: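 High-content imaging quantifies the red nucleolar:cytoplasmic fluorescence ratio in U2OS cells with AR-RFP and TIF2-GFP. Final concentrations are 20 uM (screen) or 0.195–50 uM (dose response), analysed against DHT as baseline.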

[5] = CCTE_Harrill_HTTr_Viability_DMEM_6hr: (Pilot) CCTE's 6-hour Cell Viability Assessment for the High-Throughput Transcriptomics (HTTr) Platform, in MCF-7 cells cultured in DMEM + 10% fetal bovine serum, Harrill Lab (AID 2283973)
Outline: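 MCF-7 cells in DMEM + 10% FBS, eight-point dilution series, 6 h exposure. Membrane integrity by propidium iodide exclusion with high-content imaging; bidirectional fit versus DMSO.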

[6] = CCTE_Harrill_HTTr_Viability_DMEM_12hr: (Pilot) CCTE's 12-hour Cell Viability Assessment for the High-Throughput Transcriptomics (HTTr) Platform, in MCF-7 cells cultured in DMEM + 10% fetal bovine serum, Harrill Lab (AID 2283974)
Outline: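 MCF-7 cells in DMEM + 10% FBS exposed 12 h to an eight-point dilution series; membrane integrity scored by propidium iodide exclusion with high-content imaging, bidirectional fitting versus DMSO.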

[7] = CCTE_Harrill_HTTr_Viability_DMEM_24hr: (Pilot) CCTE's 24-hour Cell Viability Assessment for the High-Throughput Transcriptomics (HTTr) Platform, in MCF-7 cells cultured in DMEM + 10% fetal bovine serum, Harrill Lab (AID 2283975)
Outline: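 MCF-7 cells in DMEM with 10% FBS exposed for 24 hours to an eight-point dilution series. Membrane integrity by propidium iodide exclusion with high content imaging; bidirectional fit against DMSO.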

[8] = CCTE_Harrill_HTTr_Viability_PRF_DMEM_6hr: (Pilot) CCTE's 6-hour Cell Viability Assessment for the High-Throughput Transcriptomics (HTTr) Platform, in MCF-7 cells cultured phenol red-free DMEM + 10% charcoal-stripped fetal bovine serum, Harrill Lab (AID 2283976)
Outline: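 MCF-7 cells in phenol red-free DMEM with 10% charcoal-stripped FBS exposed 6 hours to an eight-point dilution series. Propidium iodide exclusion imaged; curves fitted bidirectionally against DMSO.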

[9] = CCTE_Harrill_HTTr_Viability_PRF_DMEM_12hr: (Pilot) CCTE's 12-hour Cell Viability Assessment for the High-Throughput Transcriptomics (HTTr) Platform, in MCF-7 cells cultured in phenol red-free DMEM + 10% charcoal-stripped fetal bovine serum, Harrill Lab (AID 2283977)
Outline: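 MCF-7 cells in phenol red-free DMEM with 10% charcoal-stripped FBS exposed 12 hours to an eight-point dilution series. Viability assessed by high-content imaging of propidium iodide exclusion; bidirectional fit versus DMSO.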

[10] = CCTE_Harrill_HTTr_Viability_PRF_DMEM_24hr: (Pilot) CCTE's 24-hour Cell Viability Assessment for the High-Throughput Transcriptomics (HTTr) Platform, in MCF-7 cells cultured in phenol red-free DMEM + 10% charcoal-stripped fetal bovine serum, Harrill Lab (AID 2283980)
Outline: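 MCF-7 cells in phenol red-free DMEM with 10% charcoal-stripped FBS, eight-point dilution series, 24 h exposure. Membrane integrity by propidium iodide exclusion with high content imaging; bidirectional fit vs DMSO.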

[11] = CCTE_Harrill_HTTr_Apoptosis_DMEM_6hr: (Pilot) CCTE's 6-hour Apoptosis Assessment for the High-Throughput Transcriptomics (HTTr) Platform, in MCF-7 cells cultured in DMEM + 10% fetal bovine serum, Harrill Lab (AID 2283981)
Outline: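 Caspase-3/7 activation read by high content imaging with CellEvent Caspase 3/7 Green in MCF-7 cells (DMEM + 10% FBS), 6 h after dosing; eight-point dilution series. Bidirectional fitting relative to DMSO baseline.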

[12] = CCTE_Harrill_HTTr_Apoptosis_DMEM_12hr: (Pilot) CCTE's 12-hour Apoptosis Assessment for the High-Throughput Transcriptomics (HTTr) Platform, in MCF-7 cells cultured in DMEM + 10% fetal bovine serum, Harrill Lab (AID 2283982)
Outline: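 MCF-7 cells in DMEM + 10% FBS, exposed 12 h to an eight-point dilution series; caspase-3/7 activation imaged with CellEvent Green. Bidirectional fit versus DMSO.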

[13] = CCTE_Harrill_HTTr_Apoptosis_DMEM_24hr: (Pilot) CCTE's 24-hour Apoptosis Assessment for the High-Throughput Transcriptomics (HTTr) Platform, in MCF-7 cells cultured in DMEM + 10% fetal bovine serum, Harrill Lab (AID 2283983)
Outline: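 MCF-7 cells in DMEM + 10% FBS, eight-point dilution series, 24 h exposure. Caspase-3/7 activation imaged by high-content imaging with CellEvent Caspase 3/7 Green. Bidirectional curve fitting against DMSO baseline.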

[14] = CCTE_Harrill_HTTr_Apoptosis_PRF_DMEM_6hr: (Pilot) CCTE's 6-hour Apoptosis Assessment for the High-Throughput Transcriptomics (HTTr) Platform, in MCF-7 cells cultured phenol red-free DMEM + 10% charcoal-stripped fetal bovine serum, Harrill Lab (AID 2283984)
Outline: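 MCF-7 cells in phenol red-free DMEM + 10% charcoal-stripped FBS, eight-point dilution series, 6 h exposure. Caspase-3/7 activation imaged by high-content imaging with CellEvent Caspase 3/7 Green; bidirectional fit versus DMSO baseline.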

[15] = CCTE_Harrill_HTTr_Apoptosis_PRF_DMEM_12hr: (Pilot) CCTE's 12-hour Apoptosis Assessment for the High-Throughput Transcriptomics (HTTr) Platform, in MCF-7 cells cultured in phenol red-free DMEM + 10% charcoal-stripped fetal bovine serum, Harrill Lab (AID 2283985)
Outline: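 MCF-7 cells in phenol red-free DMEM with 10% charcoal-stripped FBS, eight-point dilution series, 12 h exposure. Caspase-3/7 activation imaged by high content imaging with CellEvent Green reagent; bidirectional fit vs DMSO.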

[16] = CCTE_Harrill_HTTr_Apoptosis_PRF_DMEM_24hr: (Pilot) CCTE's 24-hour Apoptosis Assessment for the High-Throughput Transcriptomics (HTTr) Platform, in MCF-7 cells cultured in phenol red-free DMEM + 10% charcoal-stripped fetal bovine serum, Harrill Lab (AID 2283986)
Outline: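 MCF-7 cells in phenol red-free DMEM with 10% charcoal-stripped FBS, exposed 24 h across an eight-point dilution series. Caspase-3/7 activation imaged with CellEvent Green by high content imaging; bidirectional fitting against DMSO.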

[17] = TOX21_TRB_BLA_Antagonist_Followup_viability: Viability Assessment in the Tox21 Thyroid Hormone Receptor beta Antagonism Beta-lactamase (BLA) Follow-Up Assay (AID 2283961; active means hit-call score of the fitted dose curve at least 0.9, where 1 is the maximum)
Outline: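 HEK293T cells stably expressing GAL4-DBD/human TRβ-LBD with UAS-bla reporter, 3,000 cells/well in phenol red-free DMEM, 2% charcoal-stripped FBS. Compounds at 11 concentrations in triplicate, 18 h at 37C/5% CO2; viability by CellTiter-Glo luminescence after 30 min at room temperature.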

[18] = target: THRB (gene 7068) (UniProt P10828); assay: TOX21_TRB_COA_Antagonist_Followup_ratio: Tox21 Thyroid Hormone Receptor beta Antagonism through Coactivator Recruitment Follow-Up Assay, Ratio (AID 2283967; active means hit-call score of the fitted dose curve at least 0.9, where 1 is the maximum)
Outline: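 Cell-free TR-FRET coactivator recruitment with GST-tagged TRβ LBD (5.0 nM) and fluorescein-labeled SRC-2 peptide (200 nM) detected by terbium anti-GST antibody (2 nM). The 520:495 nm emission ratio was normalized to DMSO (0%) and T3 (100%).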

[19] = target: Retinoic acid receptor RXR-alpha (Homo sapiens) (UniProt P19793); assay: TOX21_TR_RXR_BLA_Antagonist_Followup_ratio: Tox21 Thyroid Hormone Receptor beta Retinoid X Receptor alpha (RXRa) Antagonism Beta-lactamase (BLA) Follow-Up Assay, Ratio (AID 2283972; active means hit-call score of the fitted dose curve at least 0.9, where 1 is the maximum)
Outline: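 RXRa-UAS-bla HEK293T cells in phenol red-free DMEM with 2% charcoal-stripped FBS; compounds at 11 concentrations in triplicate, 16 h at 37C. LiveBLAzer FRET-B/CCF4-AM substrate 2 h at room temperature; read as 460:530 nm ratio versus DMSO.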

[20] = TOX21_TR_RXR_BLA_Antagonist_Followup_viability: Viability Assessment in the Tox21 Thyroid Hormone Receptor beta Retinoid X Receptor alpha (RXRa) Antagonism Beta-lactamase (BLA) Follow-Up Assay (AID 2283979; active means hit-call score of the fitted dose curve at least 0.9, where 1 is the maximum)
Outline: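 RXRa-UAS-bla HEK293T cells seeded 2,500/well in phenol red-free DMEM with 2% charcoal-stripped FBS, attached 5 h, then exposed to compounds at 11 concentrations in triplicate for 16 h at 37C/5% CO2. Viability read by CellTiter-Glo ATP luminescence; bidirectional fit versus DMSO.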

Measured: AC50

Chain of Ratio of Nucleoli Translocation and Cytoplasm, AR (gene 367) (P10275 whole entry, looked up): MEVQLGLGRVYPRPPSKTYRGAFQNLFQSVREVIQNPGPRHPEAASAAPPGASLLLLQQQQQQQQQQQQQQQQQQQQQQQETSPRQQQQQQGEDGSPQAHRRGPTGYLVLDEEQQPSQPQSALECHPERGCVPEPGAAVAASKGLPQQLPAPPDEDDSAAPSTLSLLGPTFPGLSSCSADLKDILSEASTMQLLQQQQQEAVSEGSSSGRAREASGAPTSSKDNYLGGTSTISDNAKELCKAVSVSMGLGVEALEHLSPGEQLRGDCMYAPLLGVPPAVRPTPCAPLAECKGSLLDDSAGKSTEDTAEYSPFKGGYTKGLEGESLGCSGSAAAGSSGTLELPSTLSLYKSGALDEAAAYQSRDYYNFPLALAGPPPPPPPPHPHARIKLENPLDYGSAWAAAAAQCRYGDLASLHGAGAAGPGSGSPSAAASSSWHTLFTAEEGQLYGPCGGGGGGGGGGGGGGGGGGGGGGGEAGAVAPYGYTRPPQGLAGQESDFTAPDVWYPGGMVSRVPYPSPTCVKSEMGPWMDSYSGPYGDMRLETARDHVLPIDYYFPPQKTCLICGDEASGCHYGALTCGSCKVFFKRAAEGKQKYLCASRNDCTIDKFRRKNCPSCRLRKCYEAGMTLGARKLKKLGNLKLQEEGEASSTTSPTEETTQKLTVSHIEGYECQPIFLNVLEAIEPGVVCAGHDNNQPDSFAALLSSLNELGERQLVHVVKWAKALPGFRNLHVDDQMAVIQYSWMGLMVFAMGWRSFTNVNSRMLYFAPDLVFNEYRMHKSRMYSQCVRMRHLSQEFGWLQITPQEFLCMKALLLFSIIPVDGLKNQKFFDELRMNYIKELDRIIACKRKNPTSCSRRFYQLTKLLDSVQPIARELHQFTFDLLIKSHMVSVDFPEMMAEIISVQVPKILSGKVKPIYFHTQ
Chain of Nucleoli Translocation, AR (gene 367) (P10275 whole entry, looked up, the tested form may be a part): as the sequence (P10275 whole entry, looked up) above
Chain of Retinoic acid receptor RXR-alpha (Homo sapiens) (P19793 whole entry, looked up): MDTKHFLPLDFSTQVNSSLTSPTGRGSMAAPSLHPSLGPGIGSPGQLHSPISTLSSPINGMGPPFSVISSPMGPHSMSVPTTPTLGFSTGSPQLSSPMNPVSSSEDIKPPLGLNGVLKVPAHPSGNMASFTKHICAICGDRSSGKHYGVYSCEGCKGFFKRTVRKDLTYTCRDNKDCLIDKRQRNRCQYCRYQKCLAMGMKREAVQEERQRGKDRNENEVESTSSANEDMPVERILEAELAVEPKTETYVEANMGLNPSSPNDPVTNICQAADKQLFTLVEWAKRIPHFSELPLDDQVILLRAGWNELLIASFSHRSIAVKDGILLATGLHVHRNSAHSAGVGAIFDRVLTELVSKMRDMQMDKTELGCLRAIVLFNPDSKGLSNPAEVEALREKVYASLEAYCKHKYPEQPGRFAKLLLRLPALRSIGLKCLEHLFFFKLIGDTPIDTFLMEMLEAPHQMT
Chain of THRB (gene 7068) (P10828 whole entry, looked up, the tested form may be a part): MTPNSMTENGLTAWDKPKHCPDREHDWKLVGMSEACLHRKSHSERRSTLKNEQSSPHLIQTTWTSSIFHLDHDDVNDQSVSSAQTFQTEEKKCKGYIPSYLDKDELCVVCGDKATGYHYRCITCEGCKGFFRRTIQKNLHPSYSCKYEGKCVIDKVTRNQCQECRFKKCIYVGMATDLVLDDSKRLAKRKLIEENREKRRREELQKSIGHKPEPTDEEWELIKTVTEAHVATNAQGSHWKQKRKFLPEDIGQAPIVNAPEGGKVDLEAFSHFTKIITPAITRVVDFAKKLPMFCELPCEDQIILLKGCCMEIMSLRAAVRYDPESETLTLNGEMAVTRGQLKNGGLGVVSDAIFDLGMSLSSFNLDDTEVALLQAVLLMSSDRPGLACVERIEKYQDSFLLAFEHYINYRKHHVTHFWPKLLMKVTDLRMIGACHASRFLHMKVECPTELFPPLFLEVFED

CCCN(CCC)c1c([N+](=O)[O-])cc(S(N)(=O)=O)cc1[N+](=O)[O-]
active: [1] 166 µM [middle of 7 runs]

CC(C)Oc1cc(-n2nc(C(C)(C)C)oc2=O)c(Cl)cc1Cl
inactive: [2] | [3] | [4]

Cc1cc(Cl)ccc1OCC(=O)O
inactive: [3] | [4]

CCCC1COC(Cn2cncn2)(c2ccc(Cl)cc2Cl)O1 (stereo not given)
active: [3] 92.8 µM
not listed: [1] | [2] | [17] | [18] | [19] | [20]
inactive: all other assays above

CCNc1nc(Cl)nc(NCC)n1
not listed: [1] | [2] | [3] | [4] | [17] | [18] | [19] | [20]
inactive: all other assays above

CCNc1nc(Cl)nc(NC(C)C)n1
not listed: [1] | [2] | [3] | [4] | [17] | [18] | [19] | [20]
inactive: all other assays above

N#Cc1cc(Br)c(O)c(Br)c1
inactive: [2]

COC(=O)N(OC)c1ccccc1COc1ccn(-c2ccc(Cl)cc2)n1
active: [17] 14.9 µM | [19] 38.3 µM | [20] 7.9 µM
not listed: [1] | [2] | [3] | [4]
inactive: all other assays above

N#CC(CCc1ccc(Cl)cc1)(Cn1cncn1)c1ccccc1 (stereo not given)
inactive: [2] | [3] | [4]

CC1=C(C(=O)Nc2ccccc2)SCCO1
inactive: [2]

Reference: PubChem BioAssay (EPA / NIEHS)
